An excerpt weighted towards active compounds, which were near 21% of everything screened.
NS1 function inh – qHTS Assay for Inhibitors of Influenza NS1 Protein Function. Potency, µM (series often up to 46.1 µM), for the others: at the highest dose activity, positive = more growth. 0.4% of 270,000 active. AID 2326, 2010; calls by dose curve; further: potency means the concentration at half of the fitted maximal effect; actives are rising curves; nearly all actives have a fitted effect of over 50% in size
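S. cerevisiae expressing influenza A NS1, grown in glucose, washed, then diluted 1:100 into pH 6.0 -URA galactose medium with 23 nl compound. Growth recovery read as OD600; NS1-free strain serves as control.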
Cycloheximide cs – Cycloheximide Counterscreen for Small Molecule Inhibitors of Shiga Toxin | cell reporter, cycloheximide protein synthesis inhibition counterscreen | max response, % | 12% of 300,000 active | AID 2314, 2010; in the data active means max response mostly above about 13%, no sharp cut-off; inactive means mostly below about 14%; further: read at 38.3 µM for the half of the compounds with a filed dose; 0% is about no effect
Shiga inhibitor – A qHTS for Small Molecule Inhibitors of Shiga Toxin. AID 2315, 2010. Vero cells, Shiga toxin protein synthesis inhibition reporter. inhibition, % at 38.7 µM. 9.2% of 290,000 active; in the data active means inhibition mostly above about 28%, no sharp cut-off; inactive means mostly below about 43%; further: 0% is about no effect
Pf growth 48h – Primary qHTS for delayed death inhibitors of the malarial parasite plastid, 48 hour incubation; P. falciparum luciferase growth in erythrocytes, 48 h; Potency, µM (titrated, usually from 28.7 µM), without a hit: at the highest dose activity change, negative = inhibition, most hits filed as inhibitors; 5.9% of 310,000 active; further: potency means the concentration at half of the fitted maximal effect; on the % scale 0 is the no-effect control and ±100 the full control effect
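Erythrocytes infected with P. falciparum carrying an integrated firefly luciferase reporter (2% hematocrit, 0.1% parasitemia final) were exposed to compounds in RPMI 1640 with 0.5% Albumax at 37 C, 5% CO2. Growth inhibition was scored as reduced luminescence.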
Pf growth 96h – Primary qHTS for delayed death inhibitors of the malarial parasite plastid, 96 hour incubation; AID 504834, 2011; P. falciparum luciferase reporter growth, 96 h; Potency, µM (highest dose often 28.7 µM), for inactives: top-dose activity change, negative = inhibition, most hits filed as inhibitors; 6.9% of 320,000 active; further: potency means the concentration at half of the fitted maximal effect; on the % scale 0 is the no-effect control and ±100 the full control effect
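P. falciparum expressing integrated firefly luciferase, in erythrocytes at 2% hematocrit, 0.05% parasitemia, incubated with compounds 96 h at 37 C, 5% CO2. Growth inhibition read as loss of luminescence; two-generation exposure targets delayed-death apicoplast inhibitors.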
Flu NS1 inh – Assay for Inhibitors of Influenza NS1 Protein Function: Hit Validation | influenza NS1 function cell assay, 15-point titration | shares compounds with NS1 function inh | activity change, negative = inhibition, % at 32.9 µM | 1,400 tested, under 10 active | AID 492980, 2010; calls by dose curve; further: 0% is about no effect
Active calls of the source: *; i = inactive; ? = inconclusive; nt = no result given; [ ] = remark or other dose. Unless noted, the call rests on the fitted dose curve; in most records, active means well fitted inhibition curve with a large enough effect; inconclusive means small, poorly fitted or top-dose-only effect, or another doubt; inactive means no such curve, though single readings can be large or run the other way.

SMILES	NS1 function inh	Cycloheximide cs	Shiga inhibitor	Pf growth 48h	Pf growth 96h	Flu NS1 inh
COc1ccc(-c2nc(CS(=O)CC(=O)NC3CCCCC3C)c(C)o2)cc1 (configuration not stated)	20.6%	-4.8	2.1	-6.5%	-12.0%	nt
Cc1cc(S(=O)(=O)NCC2CCCO2)c(C)cc1Br (configuration not stated)	-0.5%	-3.1	-12.6	-6.1%	15.7%	nt
COc1ccc(CNC(=O)CN2C(=O)NC(C)(c3cccc(Br)c3)C2=O)cc1 (configuration not stated)	-2.1%	0.4	-7.0	-24.6%	?	nt
Cc1cccc(N(C(=O)c2csnn2)C(C(=O)NCc2ccccc2)c2cccs2)c1 (configuration not stated)	-11.5%	-0.7	-5.6	-13.7%	28.8%	nt
Cc1ncc([N+](=O)[O-])n1CCOC(=O)Nc1ccc(Cl)c(Cl)c1	?	-3.8	-12.5	?	-4.2%	-0.8
CCOC(=O)c1c(C)c(C(=O)Nc2cc(OC)ccc2OC)c(C)n1CC	-37.2%	1.1	-9.1	?	4.3%	nt
O=C(NCc1ccccc1)[C@]1(C(F)(F)F)C[C@H](CCCO)CCCO1	nt	-0.9	2.0	nt	nt	nt
CCCC(=O)Nc1ccc(Cl)c(NC(=S)NC(=O)c2cc3ccccc3o2)c1	?	4.7	7.5	2.4%	-6.3%	0.7
O=C(N/N=C\c1cc2c(cc1[N+](=O)[O-])OCO2)c1cccs1	6.5%	7.6	20.0	5.0%	?	nt
Cc1cccc(C)c1NC(=O)CCS(=O)(=O)c1cccc2nonc12	?	-4.7	6.6	0.0%	16.3%	5.0
COc1ccc(NC(=O)c2nc(SC)ncc2Cl)cc1	-3.4%	-1.0	-20.0	19.5%	15.7%	nt
Cc1cccc(NC(=O)Cn2c(=O)n(CCc3c[nH]c4ccccc34)c(=O)c3cccnc32)c1	3.98µM*	6.2	31.4	?	52.2%	-4.5
O=S(=O)(O)c1cc(N=[N+]([O-])c2cc(S(=O)(=O)O)c3ccccc3c2)cc2ccccc12	-2.6%	nt	nt	nt	nt	nt
CC1(C)OC(=O)C(=CNCC(O)c2ccccc2)C(=O)O1 (configuration not stated)	15.8µM*	-7.5	-14.8	?	?	-2.6
Cc1ccc2nc(-c3ccc(NS(=O)(=O)c4c(C)n(C)c(=O)n(C)c4=O)cc3)sc2c1	7.94µM*	67.5*	121.3*	273.5%	230.6%	4.2
CCCn1c(SCC(=O)NNC(=O)c2ccccc2)nnc1-c1cccnc1	?	-1.3	-4.3	10.1%	31.7%	1.7
O=C(/C=C/c1ccccc1Cl)Nn1cnc2ccccc2c1=O	-1.8%	-0.8	-7.4	23.7%	2.5%	nt
O=S(=O)(c1ccc2nc(-c3ccco3)c(-c3ccco3)nc2c1)N1CCOCC1	1µM*	7.5	18.2	11.7µM*	-0.5%	-18.8
O=S(=O)(c1ccc2ccccc2c1)N1CCOCC1	4.7%	7.6	-4.1	28.0%	-14.3%	nt
Cc1cc(C)nc(Nc2ccccc2F)n1	-0.2%	11.2	13.4	13.3%	13.0%	nt
O=C1c2ccccc2NC(c2ccc(O)cc2)N1Cc1ccco1 (configuration not stated)	10.5%	0.4	-13.0	-23.6%	?	nt
CNC(=O)C(=O)NCCCN1CCOCC1	nt	-4.6	-14.3	-18.9%	?	nt
Cc1cc(OCCSc2nnc(-c3cccs3)n2C)ccc1Cl	-169.1%	8.5	21.2	?	-4.8%	nt
CCOC(=O)c1c(-c2ccco2)csc1N	1.26µM*	8.5	3.5	0.0%	nt	?
CN1CC[C@@]2(C)c3cc(O)ccc3N(C)C12 (some centres not stated)	12.6µM*	nt	nt	nt	nt	0.7
SMILES	NS1 function inh	Cycloheximide cs	Shiga inhibitor	Pf growth 48h	Pf growth 96h	Flu NS1 inh
Cc1cc(C(=O)O)ccc1-n1c(C)cc(/C=C2\SC(=O)NC2=O)c1C	11.2µM*	-2.2	12.9	7.0%	?	17.4
CC1C/C(=N\NC(=S)NCc2ccccc2)CC(C)(C)C1 (configuration not stated)	?	-1.5	13.6	nt	4.15µM*	?
CCOc1ccc(NC(=O)c2cccnc2C(=O)O)cc1	4.47µM*	18.3	17.7	51.3%	4.3%	1.7
C/C=C(/C)C(=O)O[C@H]1C(C)=C2C([C@@H]1OC(=O)CCCCCCC)[C@@](C)(OC(C)=O)C[C@@H](OC(=O)CCC)[C@@]1(O)[C@H]2OC(=O)[C@@]1(C)O (some centres not stated)	8.91µM*	nt	nt	nt	nt	36.0
CC1CCCC(C)N1C(=O)COC(=O)CCC1CCCC1 (configuration not stated)	-2.1%	-4.3	-1.1	?	-22.2%	nt
CCOc1ccc(/C=N/NC(=O)Cc2csc(Nc3cccc(C(F)(F)F)c3)n2)cc1	10µM*	6.6	-4.8	9.28µM*	nt	-26.4
CC(=O)c1ccc(OC(=O)C2c3ccccc3Oc3ccccc32)cc1	-1.4%	4.3	-19.2	5.2%	-2.6%	nt
COc1ccc(Cl)cc1NC(=O)CN(C)C(=O)c1cccc(-n2cnnn2)c1	nt	nt	nt	-21.1%	-6.5%	nt
Cc1ccccc1C1C2=C(Nc3[nH]n(-c4ccccc4)c(=O)c31)c1ccccc1C2=O (configuration not stated)	11.2µM*	-2.7	-3.7	?	?	-22.3
CCOC(=O)C1CCN(C(=O)c2ccc(OC3CCN(C(=O)CCOC)CC3)cc2)CC1	-0.8%	6.9	2.2	20.5%	15.2%	nt
CN(C(=O)c1ccc(Cl)cc1)C1=CCCCC1CCC#N (configuration not stated)	-2.5%	-0.9	-21.0	-15.6%	12.4%	nt
O=C(CNC(=O)C(c1ccccc1)c1ccccc1)N/N=C\c1ccc(C(=O)O)cc1	?	11.4	-9.5	-1.8%	1.7%	8.3
O=C(N/N=C/c1ccc2c(c1)OCO2)c1cc(-c2ccc(F)cc2)nc2ccccc12	?	50.4*	91.7*	20.1%	?	-0.9
O=C1NC(=O)C2(Cc3ccccc3N3CCCC32)C(=O)N1c1ccc(Cl)cc1 (configuration not stated)	11.2µM*	-2.6	-9.2	-13.6%	7.1%	16.4
COC(=O)[C@H]1C[C@@H]1[C@H](NC(=O)[C@H]1C[C@@H]1[C@H](NC(=O)OCc1ccccc1)c1ccccc1)c1ccccc1	10µM*	4.2	4.2	?	14.7µM*	-4.9
COc1ccc(NC(=O)C(=O)c2cn(CC(=O)N3CCCC3)c3ccccc23)cc1	22.2%	8.7	24.4	3.2%	-0.2%	nt
COc1ccc([C@]23Cc4cc(OC)c(OC)cc4C(O2)C2=C(CCCC2=O)O3)cc1	1.6%	12.2	i	?	?	nt
O=C1CNC(=S)N1CCc1ccc(O)c(O)c1	?	9.6	9.1	?	-26.6%	29.3
O=C(O)c1cc(Nc2nc(N3CCOCC3)nc(N3CCOCC3)n2)ccc1Cl	8.8%	-1.1	-7.1	-7.8%	-7.6%	nt
CN(C)CCCNC(=O)/C(=N\O)c1ccccc1	7.7%	0.7	-15.2	6.0%	nt	nt
